# Screens: PubChem BioAssay, several laboratories
# eLon inh = inhibits E. coli Lon protease; P0A9M0; purified E. coli Lon protease, fluorescence polarization; inhibition, % at 7.94 µM; hit rate 0.42% among 360,000; AID 602123; in the data active = inhibition above about 13%, passing the limit was not always enough
# Bcl-xL primary = Bcl-xL (human) inhibition | AID 2129 | inhibition, % at 10.9 µM | GST-Bcl-xL / FITC-Bim BH3 peptide fluorescence polarization | hit rate 0.7% among 320,000 | Q07817;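 active = inhibition above the mean of all tested compounds plus 3 SD, cutoff set per campaign, cut at about 30% in these data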;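 also: inhibitors lower millipolarization by displacing the labeled peptide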
# MEX-5 binding = C. elegans MEX-5 TCR-2 RNA binding activity. MEX-5/FITC-TCR2 RNA binding, fluorescence polarization; active compounds read low. activity score (negative = inhibition of binding), % at 10 µM. hit rate 0.38% among 300,000. AID 1832;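 active = inhibition past about -25% in most replicates, and total fluorescence under double the plate's negative control median, limit read from the data; inconclusive = replicates evenly split on the limit, or fluorescence at least double controls; inactive = too little inhibition in most replicates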
# MCL1 BIM primary = MCL1-BIM-BH3 interaction inhibition (human); AID 2057; Q07820; inhibition, % at 10.9 µM; GST-MCL1 / FITC-Bim-BH3 fluorescence polarization; hit rate 0.68% among 320,000;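 active = inhibition above the mean inhibition of all tested compounds plus 3 SD, set per campaign, cut at about 40% in these data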;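 also: higher means more loss of mP so more displacement of Bim peptide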
# Target sequence (Q07820 whole entry, looked up): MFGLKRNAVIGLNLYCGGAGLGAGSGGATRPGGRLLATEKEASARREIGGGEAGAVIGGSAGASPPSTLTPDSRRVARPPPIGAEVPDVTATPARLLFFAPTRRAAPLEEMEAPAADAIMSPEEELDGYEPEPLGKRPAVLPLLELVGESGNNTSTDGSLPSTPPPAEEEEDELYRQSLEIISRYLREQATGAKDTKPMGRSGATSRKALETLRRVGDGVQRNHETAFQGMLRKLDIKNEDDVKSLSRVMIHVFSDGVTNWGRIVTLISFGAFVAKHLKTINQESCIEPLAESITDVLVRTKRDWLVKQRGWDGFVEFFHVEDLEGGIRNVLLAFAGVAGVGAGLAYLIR
# EBV gp42 inh = EBV gp42 inhibition; Q1HVG2; Fluorescence polarization binding assay, mP read-out; inhibition, % (tested at 21.74 µM); hit rate 0.42% among 220,000; AID 1085; in the data active = inhibition above about 50%
# GLD-1 TGE inh = GLD-1-TGE RNA interaction inhibition (C. elegans); AID 2280; hit rate 0.44% among 320,000; Q17339; purified GLD-1 + fluorescein TGE RNA, fluorescence polarization; inhibition, % at 5.96 µM;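 active = percent inhibition above a per-plate cutoff, the plate mean of test compounds plus 3 SD, cut at about 30% in these data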
# Bcl-xL conf = Bcl-xL (human) inhibition, MCL1 counter-screen confirmation; shares compounds with MCL1 BIM primary; GST-Bcl-xL / FITC-Bim BH3 peptide FP binding; inhibition, % at 10.9 µM; hit rate 54% among 1,700;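 active = inhibition above a cutoff equal to the mean inhibition of all tested compounds plus 3 SD, cut at about 30% in these data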
# MCL1 BIM confirm = MCL1-BIM-BH3 interaction inhibition, confirmation | inhibition, % at 10.9 µM | shares compounds with MCL1 BIM primary | AID 2168 | hit rate 61% among 1,700 | GST-MCL1 / FITC-Bim-BH3 fluorescence polarization;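 active = inhibition above the average of all tested compounds plus 3 SD, cut at about 40% in these data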
# GLD1 RNA confirm = GLD-1 TGE RNA interaction inhibition, confirmation; hit rate 10% among 550; AID 2459; GLD-1/FL-TGE RNA fluorescence polarization, biochemical; inhibition, % at 5.96 µM; shares compounds with GLD-1 TGE inh;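 active = average inhibition across triplicates above the hit cutoff set in the primary screen, cut at about 32% in these data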
# Numbers stand for hits; 0 = inactive; ? = inconclusive; - = not tested or not shown; + = active, no number. The list is not random: actives were taken first. Their share in the collection is about 1.5%.
SMILES,eLon inh,Bcl-xL primary,MEX-5 binding,MCL1 BIM primary,EBV gp42 inh,GLD-1 TGE inh,Bcl-xL conf,MCL1 BIM confirm,GLD1 RNA confirm
CCn1c(CSc2ncccn2)nnc1SCC(=O)N1CCc2ccccc21,0,98.7,0,102.8,0,36.2,0,0,0
CC1(C)CC(=O)C2=C(C1)Nc1ccccc1S2,0,56.1,?,58.8,0,48.7,56.0,62.3,0
CCCCn1c(N)c(NCCC)c(=O)[nH]c1=O,0,34.8,0,49.8,0,30.9,0,0,0
Cc1ccc(C2Nc3ccccc3NC3=C2C(=O)CC(C)(C)C3)c(O)c1 (stereo unspecified),0,47.1,0,52.1,-,51.1,67.2,93.7,0
O=C(Nc1ccccc1N1CCCC1)c1ccc([N+](=O)[O-])o1,0,0,0,0,-,0,-,-,-
Cc1cccc(C)c1NC(=S)N(Cc1ccccc1)Cc1cccnc1,0,0,0,0,0,0,-,-,-
CCN(C(=O)CN1CCCc2cc(C)ccc21)c1c(N)n(Cc2ccccc2)c(=O)[nH]c1=O,0,-,-,-,-,-,-,-,-
Cc1ccc(C(=O)NNC(=O)c2ccc(NS(=O)(=O)c3cccs3)cc2)o1,0,60.8,-,+,-,45.8,0,0,0
CC(C)c1ccc2nc3sc(C(=O)N4CCc5ccccc5C4)c(N)c3cc2c1,0,0,0,0,0,0,-,-,-
COc1ccc(Cl)cc1C(=O)NNC(=O)CSc1nncn1C,0,-,-,-,-,0,-,-,-
Nc1n[nH]c2cc(=O)n(-c3cccc(C(F)(F)F)c3)nc12,0,43.2,0,60.4,0,39.2,38.2,53.7,0
O=C1CCCC2=C1Sc1ccc(Cl)cc1N2,0,69.4,?,77.5,53.8,50.0,63.6,73.7,0
COCCCNC(=O)c1c(N)n(-c2ccc3c(c2)OCO3)c2nc3ccccc3nc12,0,47.8,0,58.0,-,49.1,0,0,0
OCCC1CN(Cc2cccc3nccnc23)CCN1Cc1ccc(F)cc1 (stereo unspecified),0,60.2,0,59.5,0,46.0,0,0,0
O=C(O)c1ccc(Cl)c2c1C1C=CCC1C(c1ccccn1)N2 (stereo unspecified),-,85.1,-67.5,115.2,0,38.8,57.7,82.5,0
CC(=O)Nc1nc2n(n1)C(c1ccccc1)C=C(c1ccccc1)N2 (stereo unspecified),31.2,57.0,0,52.9,0,47.5,56.8,79.7,0
CCc1c(C)sc(NC(=O)OC)c1C(N)=O,0,0,0,0,0,0,-,-,-
Cc1ccc(-c2cc(C(=O)O)c3cc(Br)ccc3n2)o1,0,62.0,0,74.6,0,36.7,0,43.6,0
Cc1csc(SCc2c(C(=O)O)oc3ccccc23)n1,0,106.7,0,125.0,0,62.1,0,0,0
C=CCNc1ncnc2c1ncn2[C@H]1CN(Cc2ccco2)C[C@@H](CO)O1,0,-,-,-,-,-,-,-,-
O=C(Nc1ccc2nc(-c3ccco3)c(-c3ccco3)nc2c1)N1CCN(c2ccccn2)CC1,0,50.8,-30.2,52.6,0,33.9,57.9,70.8,0
O=C1CCCC2=C1Sc1ccccc1N2,0,58.1,0,69.0,65.3,30.7,52.9,78.0,0
CCc1noc(C)c1C(=O)NNC(=O)COc1ccccc1C,0,0,-,0,-,0,-,-,-
COc1ccc(C(CNC(=O)CCNS(=O)(=O)c2ccccc2C(F)(F)F)N2CCOCC2)cc1 (stereo unspecified),0,-,-,-,-,-,-,-,-
Cc1ccc(Cc2c(-c3ccc(F)cc3)nc3c(Cl)cc(C(F)(F)F)cn23)cc1,0,-,-,-,-,-,-,-,-
O=c1cc(CN2CCc3ccccc32)nc2sccn12,0,0,0,0,0,0,-,-,-
